In PubChem BioAssay (NCATS):
Several values for one entry are separate records, joined by “and”; a condition that tells them apart may be missing. Equal values may be shown once. Results filed as inconclusive are left out. Activity calls are given as the source filed them. Calls follow the shape of the dose curve; as a rule, active = well fitted inhibition curve with a large enough effect; inconclusive = small, poorly fitted or top-dose-only effect; inactive = flat fitted curve, though single readings scatter.

Tests used:
[1] = qHTS profiling for inhibitors of Plasmodium falciparum proliferation (AID 504749);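 as to activity, negative = inhibition: 0% = DMSO vehicle and full inhibition = artemisinin control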; as to all read-outs here: nearly all actives have a fitted effect of over 60% in size; settings: P. falciparum in erythrocytes, SYBR Green DNA, 72 h; for activity, negative = inhibition: at 28.7 µM (top of the series)
Procedure, shortened: (§1)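 In a 72 h erythrocytic culture (37 C, humidified, 5% CO2) at 2.5% hematocrit and 0.3% starting parasitemia, compounds were tested; SYBR Green I in detergent lysis buffer stained parasite DNA overnight.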

[2] = tested on: 3D7; experiment: as above; settings: P. falciparum in erythrocytes, SYBR Green DNA, 72 h; series mostly up to 28.7 µM
Procedure, shortened: as §1

[3] = tested on: AA1029; experiment: as above; settings: P. falciparum in erythrocytes, SYBR Green DNA, 72 h; series mostly up to 28.7 µM
Procedure, shortened: as §1

[4] = tested on: AS120; experiment: as above; settings: P. falciparum in erythrocytes, SYBR Green DNA, 72 h; series mostly up to 28.7 µM
Procedure, shortened: as §1

[5] = tested on: ATS189; experiment: as above; settings: P. falciparum in erythrocytes, SYBR Green DNA, 72 h; series mostly up to 28.7 µM
Procedure, shortened: as §1

[6] = tested on: ATS95; experiment: as above; settings: P. falciparum in erythrocytes, SYBR Green DNA, 72 h; series mostly up to 28.7 µM
Procedure, shortened: as §1

[7] = tested on: C2A; experiment: as above; settings: P. falciparum in erythrocytes, SYBR Green DNA, 72 h; series mostly up to 28.7 µM
Procedure, shortened: as §1

[8] = tested on: CP185; experiment: as above; settings: P. falciparum in erythrocytes, SYBR Green DNA, 72 h; series mostly up to 28.7 µM
Procedure, shortened: as §1

[9] = tested on: CP191; experiment: as above; settings: P. falciparum in erythrocytes, SYBR Green DNA, 72 h; series mostly up to 28.7 µM
Procedure, shortened: as §1

[10] = tested on: CP192; experiment: as above; settings: P. falciparum in erythrocytes, SYBR Green DNA, 72 h; series mostly up to 28.7 µM
Procedure, shortened: as §1

[11] = tested on: CP194; experiment: as above; settings: P. falciparum in erythrocytes, SYBR Green DNA, 72 h; series mostly up to 28.7 µM
Procedure, shortened: as §1

[12] = tested on: CP201; experiment: as above; settings: P. falciparum in erythrocytes, SYBR Green DNA, 72 h; series mostly up to 28.7 µM
Procedure, shortened: as §1

[13] = tested on: CP211; experiment: as above; settings: P. falciparum in erythrocytes, SYBR Green DNA, 72 h; series mostly up to 28.7 µM
Procedure, shortened: as §1

[14] = tested on: CP215; experiment: as above; settings: P. falciparum in erythrocytes, SYBR Green DNA, 72 h; series mostly up to 28.7 µM
Procedure, shortened: as §1

[15] = tested on: CP217; experiment: as above; settings: P. falciparum in erythrocytes, SYBR Green DNA, 72 h; series mostly up to 28.7 µM
Procedure, shortened: as §1

[16] = tested on: CP237; experiment: as above; settings: P. falciparum in erythrocytes, SYBR Green DNA, 72 h; series mostly up to 28.7 µM
Procedure, shortened: as §1

[17] = tested on: CP238; experiment: as above; settings: P. falciparum in erythrocytes, SYBR Green DNA, 72 h; series mostly up to 28.7 µM
Procedure, shortened: as §1

[18] = tested on: CP247; experiment: as above; settings: P. falciparum in erythrocytes, SYBR Green DNA, 72 h; series mostly up to 28.7 µM
Procedure, shortened: as §1

[19] = tested on: 7G8; experiment: as above; settings: P. falciparum in erythrocytes, SYBR Green DNA, 72 h; series mostly up to 28.7 µM
Procedure, shortened: as §1

[20] = tested on: CP203; experiment: as above; settings: P. falciparum in erythrocytes, SYBR Green DNA, 72 h; series mostly up to 28.7 µM
Procedure, shortened: as §1
Potency is read from the fitted curve at half-maximal effect.

Cc1cc(O)c2ccccc2c1O
inactive: activity, negative = inhibition ([1]; parasite line A) 7.28% | activity, negative = inhibition ([1]; parasite line B) -10.1% | Potency [3] | Potency [4] | Potency [5] | Potency [6] | Potency [7] | Potency [8] | Potency [9] | Potency [10] | Potency [11] | Potency [12] | Potency [13] | Potency [14] | Potency [15] | Potency [16] | Potency [17] | Potency [18]
active: Potency [2] 12.6 µM

O=C1CN(/N=C/c2ccc(-c3ccc([N+](=O)[O-])cc3)o2)C(=O)N1
inactive: activity, negative = inhibition ([1]; parasite line A) -11.3% | activity, negative = inhibition ([1]; parasite line B) -1.58% | Potency [3] | Potency [4] | Potency [5] | Potency [6] | Potency [7] | Potency [8] | Potency [10] | Potency [11] | Potency [13] | Potency [15] | Potency [17]
active: Potency [9] 7.08 µM | Potency [18] 4.47 µM

CCCCCCCCCCCCCCCC(=O)OC(C)C
inactive: Potency [2] | Potency [19] | Potency [3] | Potency [4] | Potency [5] | Potency [6] | Potency [7] | Potency [8] | Potency [9] | Potency [10] | Potency [11] | Potency [12] | Potency [13] | Potency [14] | Potency [15] | Potency [16] | Potency [17] | Potency [18]

COC(=O)C1=C(C)NC(C)=C(C(=O)OCC(C)C)C1c1ccccc1[N+](=O)[O-] (configuration not stated)
active: Potency ([1]; parasite line A) 11.2 µM | Potency ([1]; parasite line B) 10 µM | Potency [19] 3.16 µM | Potency [4] 10 µM | Potency [9] 12.6 µM

CCCCCCCCCCCCCCCCCC(=O)O
inactive: activity, negative = inhibition ([1]; parasite line A) -10.1% | activity, negative = inhibition ([1]; parasite line B) -2.97% | Potency [2] | Potency [19] | Potency [3] | Potency [4] | Potency [5] | Potency [6] | Potency [7] | Potency [8] | Potency [9] | Potency [10] | Potency [11] | Potency [12] | Potency [14] | Potency [15] | Potency [16] | Potency [17] | Potency [18]

CCCC(=O)OC[C@@H](OC(=O)CCC)[C@@H](OC(=O)CCC)[C@H](Cn1c2nc(=O)[nH]c(=O)c-2nc2cc(C)c(C)cc21)OC(=O)CCC
inactive: activity, negative = inhibition ([1]; parasite line A) -28.7% | Potency [5] | Potency [10] | Potency [11] | Potency [12] | Potency [13] | Potency [14] | Potency [16]

CN1[C@@H]2CC[C@H]1CC(OC(=O)C(CO)c1ccccc1)C2 (some centres not stated)
inactive: activity, negative = inhibition ([1]; parasite line A) -2.42% | Potency [2] | Potency [19] | Potency [3] | Potency [4] | Potency [5] | Potency [6] | Potency [7] | Potency [8] | Potency [9] | Potency [10] | Potency [11] | Potency [12] | Potency [13] | Potency [14] | Potency [15] | Potency [16] | Potency [17] | Potency [18]

CC1OC1P(=O)(O)O (configuration not stated)
inactive: activity, negative = inhibition ([1]; parasite line A) -11.9% | activity, negative = inhibition ([1]; parasite line B) 1.11% | Potency [2] | Potency [19] | Potency [3] | Potency [4] | Potency [5] | Potency [6] | Potency [7] | Potency [8] | Potency [9] | Potency [10] | Potency [11] | Potency [12] | Potency [13] | Potency [14] | Potency [15] | Potency [16] | Potency [17] | Potency [18]

Clc1ccccc1-c1nc(-c2ccncc2)no1
inactive: activity, negative = inhibition ([1]; parasite line A) 11.4% | activity, negative = inhibition ([1]; parasite line B) -1.37% | Potency [2] | Potency [3] | Potency [5] | Potency [6] | Potency [7] | Potency [8] | Potency [9] | Potency [10] | Potency [11] | Potency [12] | Potency [20] | Potency [13] | Potency [14] | Potency [15] | Potency [16] | Potency [17] | Potency [18]
active: Potency [19] 10 µM

C=CCN1C(=O)C(CC(C)C)NC1=S (configuration not stated)
inactive: activity, negative = inhibition ([1]; parasite line A) -18.4% and 2.94% | activity, negative = inhibition ([1]; parasite line B) -2.47% and 3.7% | Potency [2] | Potency [19] | Potency [3] | Potency [4] | Potency [5] | Potency [6] | Potency [7] | Potency [8] | Potency [9] | Potency [10] | Potency [11] | Potency [12] | Potency [13] | Potency [14] | Potency [15] | Potency [16] | Potency [17] | Potency [18]

O=C(CCN1CCN(CCO)CC1)N1c2ccccc2Sc2ccc(C(F)(F)F)cc21
inactive: Potency [3] | Potency [6] | Potency [10] | Potency [12] | Potency [14]
active: Potency ([1]; parasite line A) 14.1 µM | Potency [19] 7.94 µM | Potency [4] 14.1 µM | Potency [5] 11.2 µM | Potency [9] 4.47 µM | Potency [16] 10 µM

O=C(O)c1cc(O)c(O)c(O)c1
inactive: activity, negative = inhibition ([1]; parasite line A) -23.1% | activity, negative = inhibition ([1]; parasite line B) -29.8% | Potency [3] | Potency [4] | Potency [5] | Potency [6] | Potency [8] | Potency [10] | Potency [11] | Potency [12] | Potency [20] | Potency [13] | Potency [14] | Potency [15] | Potency [17]

CN1[C@@H]2CC[C@H]1CC(OC(c1ccccc1)c1ccccc1)C2 (some centres not stated)
inactive: Potency [2] | Potency [7] | Potency [10]
active: Potency [19] 5.62 µM and 7.08 µM | Potency [4] 12.6 µM | Potency [6] 12.6 µM | Potency [9] 8.91 µM | Potency [15] 12.6 µM

O=C(O)c1ccccc1Nc1cccc(C(F)(F)F)c1
inactive: activity, negative = inhibition ([1]; parasite line A) -6.43% | activity, negative = inhibition ([1]; parasite line B) 10.3% | Potency [2] | Potency [19] | Potency [3] | Potency [4] | Potency [5] | Potency [6] | Potency [7] | Potency [8] | Potency [11] | Potency [12] | Potency [13] | Potency [14] | Potency [15] | Potency [16] | Potency [17] | Potency [18]

COc1cc(/C=C/C(=O)CC(=O)/C=C/c2ccc(O)c(OC)c2)ccc1O
active: Potency [2] 10 µM | Potency [19] 11.2 µM | Potency [7] 10 µM | Potency [14] 16.9 µM | Potency [18] 8.91 µM

CCCOC(=O)c1ccc(O)cc1
inactive: activity, negative = inhibition ([1]; parasite line A) 4.05% | activity, negative = inhibition ([1]; parasite line B) 3.75% | Potency [2] | Potency [3] | Potency [4] | Potency [5] | Potency [6] | Potency [7] | Potency [8] | Potency [9] | Potency [10] | Potency [11] | Potency [12] | Potency [13] | Potency [14] | Potency [15] | Potency [16] | Potency [17] | Potency [18]

c1ccc2sc(SN3CCOCC3)nc2c1
inactive: activity, negative = inhibition ([1]; parasite line A) -12.8% | Potency [2] | Potency [3] | Potency [5] | Potency [6] | Potency [7] | Potency [8] | Potency [9] | Potency [10] | Potency [11] | Potency [12] | Potency [13] | Potency [14] | Potency [15] | Potency [16] | Potency [17] | Potency [18]
active: Potency [19] 11.2 µM
